Data: paper PMC8222333, “AsCas12a ultra nuclease facilitates the rapid generation of therapeutic cell medicines”

B1: ATCA (dsDNA)
DNA 1: GCTATCTAGTGCTCAGTACGCACTGATCAAGGAAACTTCTGGCAGGACCAGGTCATGAGATCGGAAGAGCACACGTCTGAACTCCAGTCA
DNA 2: TGACTGGAGTTCAGACGTGTGCTCTTCCGATCTCATGACCTGGTCCTGCCAGAAGTTTCCTTGATCAGTGCGTACTGAGCACTAGATAGC
RNA: AAUUUCUACUCUUGUAGAUAGGAAACUUCUGGCAGGACC
B2: ATCT (dsDNA)
DNA 1: GCTATCTAGTGCTCAGTACGCACTGATCTAGGAAACTTCTGGCAGGACCAGGTCATGAGATCGGAAGAGCACACGTCTGAACTCCAGTCA
DNA 2: TGACTGGAGTTCAGACGTGTGCTCTTCCGATCTCATGACCTGGTCCTGCCAGAAGTTTCCTAGATCAGTGCGTACTGAGCACTAGATAGC
RNA: AAUUUCUACUCUUGUAGAUAGGAAACUUCUGGCAGGACC
B3: ATGC (dsDNA)
DNA 1: GCTATCTAGTGCTCAGTACGCACTGATGCAGGAAACTTCTGGCAGGACCAGGTCATGAGATCGGAAGAGCACACGTCTGAACTCCAGTCA
DNA 2: TGACTGGAGTTCAGACGTGTGCTCTTCCGATCTCATGACCTGGTCCTGCCAGAAGTTTCCTGCATCAGTGCGTACTGAGCACTAGATAGC
RNA: AAUUUCUACUCUUGUAGAUAGGAAACUUCUGGCAGGACC
B4: CACT (dsDNA)
DNA 1: GCTATCTAGTGCTCAGTACGCACTGCACTAGGAAACTTCTGGCAGGACCAGGTCATGAGATCGGAAGAGCACACGTCTGAACTCCAGTCA
DNA 2: TGACTGGAGTTCAGACGTGTGCTCTTCCGATCTCATGACCTGGTCCTGCCAGAAGTTTCCTAGTGCAGTGCGTACTGAGCACTAGATAGC
RNA: AAUUUCUACUCUUGUAGAUAGGAAACUUCUGGCAGGACC
B5: CATA (dsDNA)
DNA 1: GCTATCTAGTGCTCAGTACGCACTGCATAAGGAAACTTCTGGCAGGACCAGGTCATGAGATCGGAAGAGCACACGTCTGAACTCCAGTCA
DNA 2: TGACTGGAGTTCAGACGTGTGCTCTTCCGATCTCATGACCTGGTCCTGCCAGAAGTTTCCTTATGCAGTGCGTACTGAGCACTAGATAGC
RNA: AAUUUCUACUCUUGUAGAUAGGAAACUUCUGGCAGGACC
B6: CATC (dsDNA)
DNA 1: GCTATCTAGTGCTCAGTACGCACTGCATCAGGAAACTTCTGGCAGGACCAGGTCATGAGATCGGAAGAGCACACGTCTGAACTCCAGTCA
DNA 2: TGACTGGAGTTCAGACGTGTGCTCTTCCGATCTCATGACCTGGTCCTGCCAGAAGTTTCCTGATGCAGTGCGTACTGAGCACTAGATAGC
RNA: AAUUUCUACUCUUGUAGAUAGGAAACUUCUGGCAGGACC
B7: CATG (dsDNA)
DNA 1: GCTATCTAGTGCTCAGTACGCACTGCATGAGGAAACTTCTGGCAGGACCAGGTCATGAGATCGGAAGAGCACACGTCTGAACTCCAGTCA
DNA 2: TGACTGGAGTTCAGACGTGTGCTCTTCCGATCTCATGACCTGGTCCTGCCAGAAGTTTCCTCATGCAGTGCGTACTGAGCACTAGATAGC
RNA: AAUUUCUACUCUUGUAGAUAGGAAACUUCUGGCAGGACC
B8: CCCA (dsDNA)
DNA 1: GCTATCTAGTGCTCAGTACGCACTGCCCAAGGAAACTTCTGGCAGGACCAGGTCATGAGATCGGAAGAGCACACGTCTGAACTCCAGTCA
DNA 2: TGACTGGAGTTCAGACGTGTGCTCTTCCGATCTCATGACCTGGTCCTGCCAGAAGTTTCCTTGGGCAGTGCGTACTGAGCACTAGATAGC
RNA: AAUUUCUACUCUUGUAGAUAGGAAACUUCUGGCAGGACC

These binders were tested against dAsCas12a E174R (Acidaminococcus sp., UniProt U2UMQ6 1-1307, E174R;D908A;E993A;D1235A) (assay: Spec-seq (native PAGE EMSA with sequencing of bound and unbound); 25 mM Tris-HCl pH 7.4, 150 mM KCl, 5 mM MgCl2, 10% glycerol, 1 mM DTT, 40 ng/uL salmon sperm DNA; 400 nM Cas12a, 480 nM crRNA, 50 nM library, 37 C 1 h; native PAGE at room temperature; high values mean tight binding). Details: protein: recombinant.

Binder | binding signal [lnKA]
B1 | -8.4
B2 | -8.78
B3 | -8.95
B4 | -8.98
B5 | -7.55
B6 | -8.78
B7 | -8.38
B8 | -8.63

These binders were tested against dAsCas12a S542R (Acidaminococcus sp., UniProt U2UMQ6 1-1307, S542R;D908A;E993A;D1235A) in the same assay as above. Details: protein: recombinant.

Binder | binding signal [lnKA]
B1 | -5.58
B2 | -7.09
B3 | -8.32
B4 | -8.41
B5 | -8.31
B6 | -8.13
B7 | -8.49
B8 | -6.21

The binders below were run against d-enCas12a (Acidaminococcus sp., UniProt U2UMQ6 1-1307, E174R;S542R;K548R;D908A;E993A;D1235A) in the same assay as above. Details: protein: recombinant.

Binder | binding signal [lnKA]
B1 | -1.74
B2 | -3.06
B3 | -5.32
B4 | -4.47
B5 | -2.95
B6 | -3.35
B7 | -4.73
B8 | -3.48

Each binder was assayed against d-enCas12a-Ultra (Acidaminococcus sp., UniProt U2UMQ6 1-1307, E174R;S542R;K548R;M537R;F870L;D908A;E993A;D1235A) in the same assay as above. Details: protein: recombinant.

Binder | binding signal [lnKA]
B1 | -0.402
B2 | -0.664
B3 | -2.52
B4 | -1.3
B5 | -0.95
B6 | -1.16
B7 | -2.28
B8 | -0.7

These binders were tested against dAsCas12a K548R (Acidaminococcus sp., UniProt U2UMQ6 1-1307, K548R;D908A;E993A;D1235A) in the same assay as above. Details: protein: recombinant.

Binder | binding signal [lnKA]
B6 | -8.88
